The full list was thinned out, with hits kept by preference.
NOMO-1 viab: STK33 inhibitor candidate reducing NOMO-1 cell viability; AID 2330; inhibition, % (no concentration beside the values); NOMO-1 AML viability, CellTiter-Glo luminescence, 72 h; actives 7.5% (n = 37,000); in the data active means inhibition above about 80%; inconclusive means no clear call, values can overlap the other calls
STK33 kin inh: human STK33 kinase inhibition; Q9BYT3; ADP-Glo luminescence, MBP substrate; inhibition, % at 12.5 µM; actives 0.44% (n = 27,000); in the data active means inhibition above about 20%; inconclusive means no clear call, values can overlap the other calls
ID4 binder: binds human ID4 protein on microarray; P47928; small molecule microarray, Flag-ID4 binding, fluorescence F/B; calls only; actives 1.2% (n = 31,000); call rule not given here;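 further: a binder raises fluorescence above local background on the spot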
Target sequence (P47928 whole entry, looked up): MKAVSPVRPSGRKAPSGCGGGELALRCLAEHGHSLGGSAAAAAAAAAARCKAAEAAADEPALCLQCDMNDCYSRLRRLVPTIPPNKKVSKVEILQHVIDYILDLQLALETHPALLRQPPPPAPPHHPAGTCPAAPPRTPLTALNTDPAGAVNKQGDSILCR
p53 PUMA act: restores mutant p53 pathway signaling in SW480 cells | SW480 PUMA-promoter luciferase, p53 mutant reactivation | activation, % at 9.98 µM | actives 1.5% (n = 28,000); in the data active means activation above about 52%; inconclusive means no clear call, values can overlap the other calls
Each line names hits and unclear results; the compound was inactive in the other large screens.

C[C@H]1CN([C@@H](C)CO)C(=O)c2cccc(NS(=O)(=O)c3ccc(Cl)cc3)c2O[C@H]1CN(C)C(=O)NC1CCCCC1	none (no result: STK33 kin inh, ID4 binder, p53 PUMA act)
CC(Oc1ccc(Br)cc1)c1nc(-c2ccccn2)no1 (stereo unspecified)	p53 PUMA act 60
C[C@@H]1CN([C@H](C)CO)C(=O)c2cc(NS(=O)(=O)c3ccccc3)ccc2O[C@@H](C)CCCCO[C@@H]1CN(C)C(=O)c1ccncc1	ID4 binder active (no result: NOMO-1 viab, STK33 kin inh)
C[C@H](CO)N1C[C@H](C)[C@@H](CN(C)C)Oc2c(NC(=O)c3cnccn3)cccc2C1=O	none (no result: STK33 kin inh, ID4 binder, p53 PUMA act)
COC(=O)c1c(NC(=O)C2CC=CCC2C(=O)O)sc2c1CCC(c1ccccc1)C2 (stereo unspecified)	none
C[C@@H]1CN([C@@H](C)CO)C(=O)c2cc(NC(=O)Nc3ccc(C(F)(F)F)cc3)ccc2O[C@@H]1CN(C)Cc1ccc(-c2ccccc2)cc1	NOMO-1 viab 126 (no result: STK33 kin inh, ID4 binder, p53 PUMA act)
Cc1cccc(C)c1NC(=O)CSc1nnnn1-c1ccc(I)cc1	none
C[C@@H]1CN([C@H](C)CO)C(=O)Cc2cc(NS(C)(=O)=O)ccc2O[C@@H]1CN(C)Cc1ccc(Cl)c(Cl)c1	none (no result: ID4 binder, p53 PUMA act)
CNC[C@H]1Oc2ccc(NC(=O)Cc3ccccc3)cc2CC(=O)N([C@H](C)CO)C[C@@H]1C	ID4 binder active (no result: NOMO-1 viab, STK33 kin inh)
COc1cccc(-c2nn(-c3ccccc3)cc2C(=O)n2nnc3ccccc32)c1	NOMO-1 viab 127.8
O=C(COc1ccc(Cl)cc1Cl)Nc1cc(C(=O)O)cc(C(=O)O)c1	none
CC(=O)CCc1ccc(Oc2ccc(C(F)(F)F)cn2)cc1	p53 PUMA act 64.7
CC(=O)O[C@H]1[C@H](Oc2ccccc2COC(=O)C2(O)C=CCCC2=O)O[C@H](CO)[C@@H](O)[C@@H]1O (stereo partly specified)	none
COC(=O)C1=COC(O[C@@H]2O[C@H](CO)[C@@H](O)[C@H](O)[C@H]2O)[C@@H]2[C@@](C)(O)[C@@H](OC(=O)/C=C/c3ccc(OC)cc3)C[C@]12O (stereo partly specified)	none
CNC[C@@H]1Oc2c(NC(=O)c3ccc(-c4nccs4)cc3)cccc2C(=O)N([C@@H](C)CO)C[C@H]1C	none (no result: STK33 kin inh)
C[C@H]1CN([C@@H](C)CO)C(=O)c2cc(NS(=O)(=O)c3ccc(F)cc3)ccc2O[C@@H]1CN(C)Cc1ccc(Cl)c(Cl)c1	NOMO-1 viab 110 (no result: STK33 kin inh, ID4 binder, p53 PUMA act)
COc1ccc(NC(=O)N(C)C[C@H]2OCCCC[C@@H](C)Oc3ccc(NS(=O)(=O)c4c(C)noc4C)cc3C(=O)N([C@H](C)CO)C[C@@H]2C)cc1	none (no result: ID4 binder, p53 PUMA act)
COc1ccc(S(=O)(=O)Nc2cccc3c2O[C@@H](CN(C)C(=O)NC2CCCCC2)[C@@H](C)CN([C@H](C)CO)C3=O)cc1	NOMO-1 viab 114.0 (no result: STK33 kin inh, ID4 binder, p53 PUMA act)

From PubChem
